The record followed here is PubChem BioAssay (Tox21).

The structures appear in SMILES notation. Inconclusive results are not listed. Values without a mark were called inactive. Activity calls are given as the source filed them. The call rests on the fitted dose curve; in most records, active means well fitted curve in the direction sought with a large enough effect in the repeat runs; inconclusive means weak or mixed curves; inactive means no such curve, though single readings can be large; an effect the other way counts as inactive or inconclusive.

Assay [1] in a line: A CellTox Green Cytotoxicity Assay to monitor cytotoxicity in HEK293 cells - 40 hour (AID 1224871). Further: nearly all actives have a fitted effect of over 45% in size. Further: potency means the concentration at half of the fitted maximal effect. The gist of the method: (§1)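 Real-time, in one plate: 600 HEK293 cells/well with dead-cell DNA dye, pinned compound after 5 h, 37 C incubation over 40 h; viable cells give no appreciable fluorescence.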
Assay [2] can be described thus: qHTS RealTime-Glo MT Cell Viability Assay in HEK293 cells - 16 hour (AID 1224872). Further: top concentration of the series differs between compounds; nearly all actives have a fitted effect of over 50% in size. In short, it runs like this: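 Viability tracked continuously by luminescence as live cells reduce a prosubstrate for NanoLuc; HEK293 cells preincubated 5 h, compound-treated at 37 C, and read at 0, 8, 16, 24, 32 and 40 h.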
Background: Quantitative high-throughput screening tests each substance at several concentrations.

Assay [3] in a line: qHTS RealTime-Glo MT Cell Viability Assay in HepG2 cells - 8 hour (AID 1224873). Further: nearly all actives have a fitted effect of over 55% in size. The gist of the method:
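HepG2 cells (600/well) mixed with RealTime-Glo MT reagent, settled 5 h at 37 C/5% CO2 before compound addition. Nonlytic NanoLuc luminescence from viable-cell prosubstrate reduction read repeatedly during 40 h treatment at 37 C.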

Assay [4] in a line: qHTS RealTime-Glo MT Cell Viability Assay in HEK293 cells - 40 hour (AID 1224874). Further: nearly all actives have a fitted effect of over 50% in size. The conditions noted are these: RealTime-Glo luminescence; max response: hits give low values. The gist of the method:
(§2)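 Kinetic, non-lysing viability readout. Seed HEK293 (600/well) with reagent, incubate 5 h at 37 C/5% CO2, pin 23 nL compound in DMSO, incubate at 37 C, read luminescence at 0, 8, 16, 24, 32, 40 h.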

A short description of assay [5]: A CellTox Green Cytotoxicity Assay to monitor cytotoxicity in HEK293 cells - 24 hour (AID 1224875). Further: nearly all actives have a fitted effect of over 45% in size. Further: potency means the concentration at half of the fitted maximal effect. On activity change: series mostly up to about 77 µM. In short, it runs like this:
as §1

Assay [6] is described as follows: A CellTox Green Cytotoxicity Assay to monitor cytotoxicity in HepG2 cells - 24 hour (AID 1224878). Further: nearly all actives have a fitted effect of over 45% in size. The gist of the method: (§3)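 Cytotoxicity was tracked as dead-cell DNA fluorescence in HepG2 cells treated with test compounds at 37 C; each time-point value comes from one kinetic series spanning 0, 8, 16, 24, 32 and 40 h.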
Assay [7] is described as follows: A CellTox Green Cytotoxicity Assay to monitor cytotoxicity in HepG2 cells - 40 hour (AID 1224879). Further: nearly all actives have a fitted effect of over 40% in size. Further: potency means the concentration at half of the fitted maximal effect. The gist of the method:
as §3

A short description of assay [8]: qHTS RealTime-Glo MT Cell Viability Assay in HEK293 cells - 0 hour (AID 1224880). Further: top concentration of the series differs between compounds; nearly all actives have a fitted effect of over 45% in size. The gist of the method:
as §2

Assay [9] in a line: qHTS RealTime-Glo MT Cell Viability Assay in HepG2 cells - 32 hour (AID 1224877). Further: nearly all actives have a fitted effect of over 55% in size. The gist of the method: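 Viability was tracked continuously by NanoLuc luminescence from prosubstrate reduced by living HepG2 cells, at successive time points over 40 h of compound exposure. Cells with reagent were preincubated 5 h at 37 °C before compound addition.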
A short description of assay [10]: A CellTox Green Cytotoxicity Assay to monitor cytotoxicity in HepG2 cells - 16 hour (AID 1224876). Further: nearly all actives have a fitted effect of over 45% in size. In short, it runs like this: as §3
On the % scale 0 is the no-effect control and ±100 the full control effect.

Regarding `CC1=CC[C@H](C(C)C)C=C1`, the Potency entry in assay [1], in assay [2], in assay [3], in [5], in assay [6] and in [7] was “inactive” each time. In addition, the Potency entry in assay [8] was “inactive”. Moreover, the max response in assay [4] is -3.46%.

Take `O=C(O)CC(=O)C(=O)O`: the Potency entry in [1], in assay [2], in assay [3], in assay [5], in assay [9] and in assay [8] was “inactive” each time. The max response in assay [4] is -2.18%.

With `O=C(O)CNCC(=O)O`, the cytotoxicity increase in [1] was 3.68% [at 6.97 µM]; in assay [7], -10.4% [at 6.97 µM]. Moreover, the activity change, negative = cytotoxicity in assay [2] is -7.32% [at 6.97 µM]; in [8] it was -1.51% [at 6.97 µM]. Further, the viability change, negative = cytotoxic in assay [3] is 0.198% [at 6.97 µM]. The max response in assay [4] is -8.46%. Besides, the activity change in assay [5] was 3.54% [at 6.97 µM, hits give high values]. Moreover, the activity change, negative = cytotoxic in assay [9] was 0.774% [at 6.97 µM]. The cytotoxicity in [6] was -3.31% [at 6.97 µM].

As to `Nc1ccc([N+](=O)[O-])c(C(F)(F)F)c1`, the Potency entry in assay [1], in [2], in assay [3], in assay [5], in assay [6] and in assay [8] was “inactive” in each case. Also, in assay [4], the max response is -6.2%.

For `CCC(Cl)CCC(Cl)C(Cl)CC(Cl)C(Cl)C(Cl)CCl` (stereo not drawn), the Potency entry in [1], in [2], in assay [3], in assay [5], in [10] and in assay [6] was “inactive” throughout. Also, the Potency entry in assay [8] was “inactive”. In addition, the max response in assay [4] was 0.988%.

Take `COc1ccc(C)cc1[N+](=O)[O-]`: the Potency result in assay [1], in [2], in assay [3], in assay [5], in assay [10] and in assay [6] was “inactive” in each case. The Potency result in assay [7] and in assay [8] was “inactive” throughout. For the same molecule, the max response in assay [4] is -4.46%.

Regarding `Nc1cccc(S(=O)(=O)c2cccc(N)c2)c1`, the Potency entry in assay [1], in [2], in [3], in [5], in assay [6] and in assay [7] was “inactive” throughout. The Potency result in assay [8] is “inactive”. The max response in [4] was -13.5%.

On to `CCCCCCCCCCCC(=O)OC[C@@H](O)[C@H]1OC[C@H](OCCO)[C@H]1OCCO`, for which the Potency result in assay [1], in assay [2], in [3], in assay [5], in assay [6] and in assay [8] was “inactive” each time. The max response in assay [4] was -0.559%.

`CC(C)CC(=O)C1C(=O)c2ccccc2C1=O`: the Potency result in assay [1], in assay [2], in [3], in assay [5], in assay [9] and in assay [6] was “inactive” each time. Moreover, the Potency result in [8] is “inactive”. In addition, in assay [4], the max response was 0.634%.

As for `CCCCC1=NC2(CCCC2)C(=O)N1Cc1ccc(-c2ccccc2-c2nn[nH]n2)cc1`, the Potency entry in assay [1], in [2], in [3], in assay [5], in assay [9] and in assay [6] was “inactive” each time. In addition, the Potency entry in assay [7] and in assay [8] was “inactive” each time. The max response in assay [4] is -1.18%.

For `NC(N)=NCCC[C@H](N)C(=O)O`, the cytotoxicity increase in [1] was -21.8% [at 6.97 µM]; in assay [7], -3.66% [at 6.97 µM]. For the same molecule, the values for the activity change, negative = cytotoxicity in assay [2] and in assay [8] were 5.7% [at 6.97 µM] and 14% [at 6.97 µM], respectively. Also, the viability change, negative = cytotoxic in [3] is 1.03% [at 6.97 µM]. The max response in assay [4] was 2.97%. Besides, in assay [5], the activity change is -20.5% [at 6.97 µM, hits give high values]. Also, the activity change, negative = cytotoxic in assay [9] was 2.81% [at 6.97 µM]. For the same molecule, in assay [6], the cytotoxicity was -6.35% [at 6.97 µM].

As for `CN1C[C@H]2c3ccccc3Oc3ccc(Cl)cc3[C@@H]2C1`, the Potency entry in assay [1], in [2], in assay [3], in [5] and in assay [9] was “inactive” in each case. For the same molecule, in assay [4], the max response is -21.8%.

Turning to `CCCCCCCCCCCCCCCCOS(=O)(=O)O`, the figures for the Potency in assay [1] and in assay [5] were 21.3 µM (active) and 19 µM (active), respectively. In addition, the Potency entry in assay [2], in [3], in assay [9] and in assay [8] was “inactive” throughout. Further, the max response in [4] was -27.5%.

Take `CC(CSC(=O)c1ccccc1)C(=O)N1C[C@@H](Sc2ccccc2)C[C@H]1C(=O)O` (stereo partly drawn): the cytotoxicity increase in [1] is 1.14% [at 15.8 µM]; in assay [7] it was -0.523% [at 15.8 µM]. Further, the activity change, negative = cytotoxicity in [2] is -4.93% [at 15.8 µM]; in assay [8], -6.47% [at 15.8 µM]. Further, the viability change, negative = cytotoxic in [3] is 1.39% [at 15.8 µM]. Further, in assay [4], the max response is -5.01%. The activity change in assay [5] is 3.46% [at 15.8 µM, hits give high values]. The activity change, negative = cytotoxic in assay [9] was 4.17% [at 15.8 µM].

`Nc1ccccc1S(=O)(=O)c1ccccc1`: the Potency result in assay [1], in assay [2], in assay [3], in [5], in [9] and in assay [6] was “inactive” each time. In addition, the Potency entry in assay [7] and in [8] was “inactive” each time. Further, in [4], the max response was -22.9%.

Regarding `CCNc1cc(O)ccc1C`, the Potency in [1] was 34.3 µM (active); in assay [5] it was 38.5 µM (active). In addition, the Potency entry in assay [2], in [3], in assay [9], in assay [6], in [7] and in assay [8] was “inactive” each time. The max response in assay [4] is 7.99%.

With `C=CCOC(=O)CCC1CCCCC1`, the Potency entry in assay [1], in [2], in [3], in assay [5], in [9] and in [6] was “inactive” each time. The Potency entry in assay [7] and in assay [8] was “inactive” each time. Moreover, the max response in assay [4] is 4.81%.

Take `CN1CCC(N(Cc2cccs2)c2ccccc2)CC1`: the Potency is 19 µM (active) in assay [1], 19 µM (active) in [5] and 21.3 µM (active) in assay [7]. Besides, the Potency result in assay [2], in assay [3], in assay [9] and in [8] was “inactive” throughout. In assay [4], the max response was -14.7%.

As for `CCCCCCCCCCCc1ccccc1`, the Potency result in assay [1], in assay [2], in assay [3], in assay [5], in [10] and in assay [6] was “inactive” each time. Moreover, the Potency entry in assay [7] and in [8] was “inactive” throughout. The max response in assay [4] is -1.2%.

With `Nc1c(CC(=O)O)cccc1C(=O)c1ccc(Br)cc1`, the Potency result in [1], in assay [2], in assay [3], in [5], in assay [9] and in assay [6] was “inactive” in each case. Also, the Potency result in [7] and in assay [8] was “inactive” each time. The max response in assay [4] was 13%.
